Screening data: PubChem, National Center for Advancing Translational Sciences (NCATS)
In the library only some 7.3% were active in any assay of this set; here they are far more common.
ELG1 genotox: inducers of genotoxicity in HEK293T ELG1-luciferase cells; HEK293T ELG1-luciferase reporter, luminescence, 16 h; 330,000 compounds, 1.3% hits; Potency, µM (titrated, usually from 46 µM), without a hit: top-dose activity change, positive = activation, actives largely listed as activators; AID 504466; also: % of control where 0% means no effect; nearly all actives have a fitted effect of over 60% in size
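Luminescence read-out: rising ELG1-luciferase signal, reflecting elevated ELG1 protein under genetic stress, flags genotoxic compounds. Cells were treated for 16 hr at 37 °C before ONE-Glo detection.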
NPC1 promoter act: NPC1 promoter activation | Huh7 NPC1 promoter luciferase reporter, 24 h | Potency, µM (highest dose often 9.22 µM), without a hit: at the top dose activation, actives largely listed as activators | 320,000 compounds, 2.4% hits | AID 485313; also: % of control where 0% means no effect; nearly all actives have a fitted effect of over 60% in size
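Stable NPC1-promoter luciferase Huh7 line; cpd (DMSO) 24 h, 37 °C, 5% CO2; Amplite luciferase reagent 10 min RT; luminescence readout. qHTS format.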
Rab9 prom act: activates the Rab9 promoter; Potency, µM (highest dose often 9.22 µM), without a hit: at the highest dose activation, negative = inhibition, usual class: activators; 320,000 compounds, 2.8% hits; AID 485297; Huh7 Rab9 promoter-luciferase reporter, luminescence, 24 h; also: % of control where 0% means no effect; nearly all actives have a fitted effect of over 60% in size
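Measured in stably transfected Huh7 cells bearing a Rab9 promoter–luciferase construct: 24 h compound treatment at 37 °C, followed by luminescence detection.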
KinaseGlo FLuc: blocks Kinase-Glo luciferase, a counter-screen artifact; Q27757; Kinase-Glo luciferase, ATP luminescence, 8 min; Potency, µM (series often up to 38.3 µM), without a hit: at the top dose activity change, negative = inhibition, most hits filed as inhibitors; 200,000 compounds, 0.28% hits; AID 1379; also: % is scaled to controls: 0 for no effect and ±100 for the full control effect; nearly all actives have a fitted effect of over 60% in size
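Light output from Kinase-Glo luciferase with luciferin and 10 uM ATP in 50 mM imidazole pH 7.2, KCl, MgCl2, Tween 20, BSA; compound pin-delivered, 8-min ambient incubation, then luminescence read.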
SMN2 splice enh: enhancers of SMN2 splice variant expression. AID 1458. 210,000 compounds, 2.8% hits. HEK293 SMN2-luciferase splicing reporter, luminescence, 30-36 h. Potency, µM (top dose mostly 46.1 µM), for inactives: top-dose activity change, positive = activation, usual class: activators; also: % of control where 0% means no effect; nearly all actives have a fitted effect of over 55% in size
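HEK293 cells carry an SMN2 […]–luciferase reporter in which exon 7 inclusion puts luciferase in frame. Cells were plated 10-12 h before compound addition, then incubated 30-36 h at 37C. ONE-Glo luminescence was read; sodium butyrate at 4.5 mM final served as control.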
FLuc counter: counter-screen for miR-21 project: firefly luciferase inhibitors or activators | P08659 | purified FLuc, Km substrates, luminescence inhibition | Potency, µM (titrated, usually from 57.5 µM), for the others: at the top dose activity change, negative = inhibition, hits mostly inhibitors | 360,000 compounds, 6.9% hits;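 also: plate controls were vehicle for no effect and reference inhibitor for full effect; nearly all actives have a fitted effect of over 55% in size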
Target sequence (P08659 whole entry, looked up): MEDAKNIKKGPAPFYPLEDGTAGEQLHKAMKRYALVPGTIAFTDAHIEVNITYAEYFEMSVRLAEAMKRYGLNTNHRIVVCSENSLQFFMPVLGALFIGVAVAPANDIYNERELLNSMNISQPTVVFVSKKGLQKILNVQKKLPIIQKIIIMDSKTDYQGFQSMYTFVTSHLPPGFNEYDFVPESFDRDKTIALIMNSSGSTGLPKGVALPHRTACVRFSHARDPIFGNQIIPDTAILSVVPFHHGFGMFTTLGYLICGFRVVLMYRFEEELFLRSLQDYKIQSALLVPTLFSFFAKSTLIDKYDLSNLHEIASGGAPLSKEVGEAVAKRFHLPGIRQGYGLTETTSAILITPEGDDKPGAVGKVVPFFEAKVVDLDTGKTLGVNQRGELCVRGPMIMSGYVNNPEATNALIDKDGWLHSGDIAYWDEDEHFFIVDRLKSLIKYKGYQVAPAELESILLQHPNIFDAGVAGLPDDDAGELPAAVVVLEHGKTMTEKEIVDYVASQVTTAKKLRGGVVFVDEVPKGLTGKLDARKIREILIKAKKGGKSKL
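Purified P. pyralis luciferase (10nM final) with 10uM D-luciferin and 10uM ATP (Km levels) in 50mM Tris acetate pH 7.5, 10mM Mg acetate, 0.01% Tween-20, 0.05% BSA; qHTS 6-point titration, ~60 µM downward; luminescence read.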
* marks the source's active call; other numbers are inactive results; u = inconclusive; x = no result shown; [ ] = dose if it differs, or a comment. Calls follow the shape of the dose curve; as a rule, active = well fitted curve in the direction sought with a large enough effect; inconclusive = small, poorly fitted or top-dose-only effect, or another doubt; inactive = no such curve, though single readings can be large; an effect the other way counts as inactive or inconclusive. Potency is read from the fitted curve at half-maximal effect.

SMILES	ELG1 genotox	NPC1 promoter act	Rab9 prom act	KinaseGlo FLuc	SMN2 splice enh	FLuc counter
Cn1cccc1/C=C1\SC(=Nc2ccccc2)NC1=O	23.1µM*	-18.3%	21.8%	x	x	9.53µM*
COC(=O)c1c(NC(=O)c2ccc(C)cc2)csc1C	0.5%	-5.2%	-1.7%	x	x	10.7µM*
N/C(=N\OC(=O)Cc1ccc(-c2ccccc2)cc1)c1ccccn1	u	17.5%	5.0%	7.2%	-32.7%	u
Cc1nn(C)c(=O)n1-c1ccc(OCc2ccccc2)cc1	16.3%	u	u	-11.0%	11.2µM*	u
CCOc1ccc2nc(NC(=O)C3=NNC(=O)CC3)sc2c1	13.8%	20.1%	u	2.0%	u	u
CCOc1ccc(-c2nc(CSCC(=O)NCc3ccco3)c(C)o2)cc1	15.0%	-3.6%	-7.4%	-3.4%	-64.6%	12µM*
O=C(O)CCCN1C(=O)/C(=C/c2ccc(-c3nc4ccccc4s3)o2)SC1=S	13.5%	10.5%	-1.3%	0.5%	17.8µM*	-5.7%
COCC1CCN(C(=O)C2CCC(=O)N(C3CCCC3)C2)CC1 (stereo not drawn)	5.5%	-3.5%	5.3%	x	x	-13.7%
CSc1ccccc1NC(=O)c1cc2ncc(Br)cn2n1	u	3.9%	u	-0.8%	3.16µM*	8.49µM*
COc1ccc2nc(C)cc(Nc3ccc(N4CCN(C)CC4)cc3)c2c1	14.8%	-19.0%	-25.0%	x	x	-0.9%
Cc1onc(-c2ccccc2)c1C(=O)NC(=S)NNC(=O)c1cc(-c2ccc(F)cc2)n[nH]1	-8.5%	0.5%	-1.7%	x	x	15.1µM*
CCOc1ccc(NC(=O)Cn2c(=O)n(Cc3ccc4c(c3)OCO4)c(=O)c3ccc(C(=O)NC4CCCCC4)cc32)cc1	x	x	x	x	5.3%	-3.2%
Cc1ccc(NC(=O)c2nnn(Cc3cccc(C(F)(F)F)c3)c2N)c(C)c1	x	x	x	x	-17.5%	-1.2%
Cc1ccc(Cl)cc1NC(=O)CN1C(=O)CCc2ccccc21	x	x	x	x	x	-1.5%
COc1ccc(NC2=C(NC(C)=O)C(=O)c3ccccc3C2=O)cc1	-6.0%	-0.7%	-0.9%	x	x	-21.0%
c1ccc(-c2ncc(-c3ccn[nH]3)s2)cc1	u	1.41µM*	0.562µM*	-24.5%	2.82µM*	3.38µM*
COc1cccc(Cn2c(CNC(=O)c3cc([N+](=O)[O-])ccc3Cl)nc3cccnc32)c1	x	x	x	x	x	-4.0%
Cc1ccc(-n2c(C)cc(C(=O)COc3cccnc3[N+](=O)[O-])c2C)cc1	u	-1.7%	-4.7%	-0.1%	-42.4%	16.9µM*
Cc1ccccc1C(=O)Nc1ccc2c(c1)OCO2	1.64µM*	0.447µM*	0.447µM*	u	0.794µM*	4.78µM*
COc1cc(-c2cc(=O)c3ccccc3o2)ccc1O	14.6µM*	21.4%	u	-3.5%	u	u
COc1ccc(CCNC(=O)NC23CC4CC(CC(C4)C2)C3)cc1	8.6%	19.0%	19.5%	-1.6%	-18.3%	u
COc1ccc(C(=O)N/N=C/c2ccccc2OC(=O)c2ccccc2)cc1	20.6µM*	u	-7.7%	x	x	u
Cc1ccccc1Cn1c(=O)n(Cc2ccc(Cl)cc2)c(=O)c2cccnc21	x	x	x	x	-1.1%	-11.5%
CCOC(=O)c1[nH]c(C)c(C(=O)c2ccc(C)cc2)c1C	20.6µM*	-8.5%	-10.4%	-0.4%	4.5%	u
Cc1ccc(C2/C(=C(/O)c3cnn(-c4ccccc4)c3C)C(=O)C(=O)N2CCN2CCOCC2)o1 (stereo not drawn)	5.8µM*	3.55µM*	2.82µM*	1.9%	-51.7%	21.3µM*
c1c2c(cc3sc(N4CCOCC4)nc13)OCCO2	0.326µM*	0.398µM*	0.501µM*	u	1.12µM*	0.953µM*
Cc1cc(C)cc(N=C2NC(=O)/C(=C/c3cccs3)S2)c1	3.2%	0.8%	-2.5%	0.7%	-22.3%	-18.7%
COc1ccc(C(=O)Nc2cccc(/C(C)=N/NC(=O)c3ccc([N+](=O)[O-])c(C)c3)c2)cc1OC	-11.7%	1.4%	-2.9%	-2.0%	11.6%	u
CC(=O)c1ccc(NC(=O)c2ccc3nc(C)sc3c2)cc1	u	2µM*	2.82µM*	x	x	u
Cc1cccc(-n2ncc3c(NCc4ccc5c(c4)OCO5)ncnc32)c1	u	-1.6%	15.6%	-0.1%	-1.3%	-12.7%
